Test results taken from the supplement of paper PMC10849652.
Targets with a hit are over-represented here; the source holds about 7,900 in all. About 0.6% of all pairs of compound and target were hits. Unmarked numbers belong to inactive results.

Columns and labels:
Assay in all cases: log2 fold change, soluble protein after heating vs DMSO (PISA); higher = thermal stabilisation; K562 cells, 10 uM, 30 min; active = over 0.2 and 3.5 SD of the protein, either way, in both replicates (recomputed)
IRAK-1-4 Inhibitor I = compound: C1COCCN1CCN2C3=CC=CC=C3N=C2NC(=O)C4=CC(=CC=C4)[N+](=O)[O-] [IRAK-1-4 Inhibitor I]
Outline: (§1)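 K562 cells at 2×10^6 cells/mL were treated with 10 μM compound for 30 min. Aliquots were heated for 3 min across 48°C-58°C, pooled, and extracted in PBS with 0.5% NP-40 at 4°C; soluble protein was the supernatant after 21,000xg for 90 min. Soluble protein was quantified by TMTpro 16plex LC-MS/MS with channel sums equalised, and reported as log2 fold change in thermal stability against DMSO controls, with values from duplicates.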

ibrutinib = compound: C=CC(=O)N1CCC[C@@H](n2nc(-c3ccc(Oc4ccccc4)cc3)c3c(N)ncnc32)C1 [ibrutinib]
Outline: as §1

[1] = compound: CC(=O)c1cnc2ccc(-c3cc(Cl)c(O)c(Cl)c3)nc2c1N[C@H]1CC[C@H](CN(C)C)CC1
Outline: as §1

ralimetinib = compound: CC(C)(C)Cn1c(N)nc2ccc(-c3[nH]c(C(C)(C)C)nc3-c3ccc(F)cc3)nc21 [ralimetinib]
Outline: as §1

[2] = compound: CC(C)(O)CC(=O)NCCn1ccc2ncnc(Nc3ccc(Oc4cccc(C(F)(F)F)c4)c(Cl)c3)c21
Outline: as §1

[3] = compound: CC(C)C1=C2N=C(C=C(N2N=C1)NCC3=CC=CC=C3)NCCCCCCN
Outline: as §1

[4] = compound: CC(C)C[C@@H](C=O)NC(=O)[C@H](CC(C)C)NC(=O)[C@H](CC(C)C)NC(=O)OCc1ccccc1
Outline: as §1

pinometostat = compound: CC(C)N(C[C@H]1O[C@@H](n2cnc3c(N)ncnc32)[C@H](O)[C@@H]1O)[C@H]1C[C@@H](CCc2nc3cc(C(C)(C)C)ccc3[nH]2)C1 [pinometostat]
Outline: as §1

[5] = compound: CC1=C(C(CC(=O)N1)C2=CC=C(C=C2)C(F)(F)F)C(=O)NC3=C(C=C4C(=C3)C=NN4)F
Outline: as §1

[6] = compound: CC1=C(C2=C(C=C1)C(=O)C3=CC=CC=C3N2CCCN)C
Outline: as §1

Chain of UniProt Q5JRX3 (Q5JRX3 whole entry, looked up): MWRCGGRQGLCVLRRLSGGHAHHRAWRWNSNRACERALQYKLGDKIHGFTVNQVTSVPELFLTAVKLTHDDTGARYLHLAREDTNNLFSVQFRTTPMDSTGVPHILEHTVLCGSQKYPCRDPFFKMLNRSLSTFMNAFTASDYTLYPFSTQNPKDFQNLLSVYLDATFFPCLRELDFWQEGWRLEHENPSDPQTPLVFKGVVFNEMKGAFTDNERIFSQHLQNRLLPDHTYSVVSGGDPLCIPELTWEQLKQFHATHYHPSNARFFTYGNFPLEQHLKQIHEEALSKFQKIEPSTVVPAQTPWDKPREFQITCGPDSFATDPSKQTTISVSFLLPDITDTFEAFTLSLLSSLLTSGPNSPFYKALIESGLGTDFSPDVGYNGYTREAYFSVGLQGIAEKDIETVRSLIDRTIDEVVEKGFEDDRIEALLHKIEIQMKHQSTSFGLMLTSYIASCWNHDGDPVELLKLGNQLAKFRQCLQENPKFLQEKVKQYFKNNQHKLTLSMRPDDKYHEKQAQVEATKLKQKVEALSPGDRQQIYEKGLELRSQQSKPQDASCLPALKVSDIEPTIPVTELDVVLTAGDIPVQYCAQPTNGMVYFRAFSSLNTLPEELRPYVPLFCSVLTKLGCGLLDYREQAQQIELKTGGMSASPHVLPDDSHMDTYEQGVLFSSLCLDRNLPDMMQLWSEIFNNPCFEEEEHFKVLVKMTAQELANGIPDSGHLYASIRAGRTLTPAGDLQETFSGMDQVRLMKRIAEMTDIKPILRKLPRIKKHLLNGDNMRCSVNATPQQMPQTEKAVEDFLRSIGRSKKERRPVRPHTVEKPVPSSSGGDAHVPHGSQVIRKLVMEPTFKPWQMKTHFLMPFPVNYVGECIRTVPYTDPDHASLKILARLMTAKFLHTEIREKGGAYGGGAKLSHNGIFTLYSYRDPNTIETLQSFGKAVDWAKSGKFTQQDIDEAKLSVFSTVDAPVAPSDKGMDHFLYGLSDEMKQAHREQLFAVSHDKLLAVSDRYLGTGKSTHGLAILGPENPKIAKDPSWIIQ
Chain of UniProt Q8TBX8 (Q8TBX8 whole entry, looked up): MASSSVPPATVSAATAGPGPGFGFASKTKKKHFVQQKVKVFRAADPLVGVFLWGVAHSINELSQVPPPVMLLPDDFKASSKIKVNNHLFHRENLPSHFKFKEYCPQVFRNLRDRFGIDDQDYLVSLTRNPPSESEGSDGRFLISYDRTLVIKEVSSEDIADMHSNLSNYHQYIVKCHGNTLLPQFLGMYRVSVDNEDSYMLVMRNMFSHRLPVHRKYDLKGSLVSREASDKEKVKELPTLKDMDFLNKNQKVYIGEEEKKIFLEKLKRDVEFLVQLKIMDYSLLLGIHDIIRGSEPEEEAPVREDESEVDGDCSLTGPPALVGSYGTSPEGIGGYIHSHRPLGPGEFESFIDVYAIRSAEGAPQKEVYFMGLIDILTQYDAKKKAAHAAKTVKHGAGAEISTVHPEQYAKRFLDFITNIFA
Chain of UniProt O60256 (O60256 whole entry, looked up): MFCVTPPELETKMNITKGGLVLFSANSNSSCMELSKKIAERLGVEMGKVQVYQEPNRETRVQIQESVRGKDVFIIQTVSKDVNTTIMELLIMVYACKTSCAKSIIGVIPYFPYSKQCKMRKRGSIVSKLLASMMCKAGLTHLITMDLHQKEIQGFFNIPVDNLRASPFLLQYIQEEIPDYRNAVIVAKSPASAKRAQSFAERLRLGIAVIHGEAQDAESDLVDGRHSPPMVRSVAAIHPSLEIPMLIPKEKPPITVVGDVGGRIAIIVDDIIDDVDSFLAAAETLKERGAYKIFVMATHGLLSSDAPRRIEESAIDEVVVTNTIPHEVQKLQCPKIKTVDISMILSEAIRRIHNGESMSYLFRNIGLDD
Chain of UniProt Q15172 (Q15172 whole entry, looked up): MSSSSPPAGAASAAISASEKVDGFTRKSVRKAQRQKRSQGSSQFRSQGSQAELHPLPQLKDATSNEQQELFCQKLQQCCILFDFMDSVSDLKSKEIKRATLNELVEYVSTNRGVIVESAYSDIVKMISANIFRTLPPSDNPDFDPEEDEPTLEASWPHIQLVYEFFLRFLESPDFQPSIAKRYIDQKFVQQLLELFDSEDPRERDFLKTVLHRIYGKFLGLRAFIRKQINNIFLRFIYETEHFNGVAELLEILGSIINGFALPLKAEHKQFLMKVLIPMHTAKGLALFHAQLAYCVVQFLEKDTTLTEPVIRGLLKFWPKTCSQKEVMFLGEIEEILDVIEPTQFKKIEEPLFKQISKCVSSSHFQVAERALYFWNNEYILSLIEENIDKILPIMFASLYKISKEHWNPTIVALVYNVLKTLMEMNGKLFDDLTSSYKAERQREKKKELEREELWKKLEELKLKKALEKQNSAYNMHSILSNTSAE
Chain of UniProt O96011 (O96011 whole entry, looked up, change not shown): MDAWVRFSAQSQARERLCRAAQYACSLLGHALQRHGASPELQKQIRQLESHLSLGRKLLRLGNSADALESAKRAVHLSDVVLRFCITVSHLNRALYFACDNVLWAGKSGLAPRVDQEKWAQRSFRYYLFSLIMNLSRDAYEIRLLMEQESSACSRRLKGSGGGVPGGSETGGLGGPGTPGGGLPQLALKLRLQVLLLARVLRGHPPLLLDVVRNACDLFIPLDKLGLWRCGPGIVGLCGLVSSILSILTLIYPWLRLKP
Chain of UniProt Q9Y478 (Q9Y478 whole entry, looked up): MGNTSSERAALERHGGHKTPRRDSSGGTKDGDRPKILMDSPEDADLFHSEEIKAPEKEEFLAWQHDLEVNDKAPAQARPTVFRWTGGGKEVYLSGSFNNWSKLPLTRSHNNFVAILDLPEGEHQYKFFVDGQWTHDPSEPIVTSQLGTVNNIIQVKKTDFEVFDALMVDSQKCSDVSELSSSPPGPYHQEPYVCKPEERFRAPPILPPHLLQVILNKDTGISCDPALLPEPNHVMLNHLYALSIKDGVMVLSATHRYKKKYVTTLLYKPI
Chain of UniProt Q15121 (Q15121 whole entry, looked up): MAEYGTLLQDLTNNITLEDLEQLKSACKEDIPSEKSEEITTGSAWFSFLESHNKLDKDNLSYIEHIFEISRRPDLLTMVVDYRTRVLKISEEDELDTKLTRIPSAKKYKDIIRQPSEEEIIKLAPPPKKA
Chain of UniProt Q9UNM6 (Q9UNM6 whole entry, looked up): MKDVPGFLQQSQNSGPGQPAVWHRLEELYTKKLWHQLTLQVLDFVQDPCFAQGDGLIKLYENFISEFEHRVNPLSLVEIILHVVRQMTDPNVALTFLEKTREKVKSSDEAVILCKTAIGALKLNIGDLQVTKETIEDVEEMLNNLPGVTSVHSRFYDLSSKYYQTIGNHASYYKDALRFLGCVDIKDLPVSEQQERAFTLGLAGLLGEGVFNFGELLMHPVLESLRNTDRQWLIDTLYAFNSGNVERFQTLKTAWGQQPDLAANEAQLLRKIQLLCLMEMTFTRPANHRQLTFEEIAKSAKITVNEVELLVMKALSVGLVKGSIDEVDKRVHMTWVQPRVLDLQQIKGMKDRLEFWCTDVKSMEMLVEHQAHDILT
Chain of UniProt Q13356 (Q13356 whole entry, looked up): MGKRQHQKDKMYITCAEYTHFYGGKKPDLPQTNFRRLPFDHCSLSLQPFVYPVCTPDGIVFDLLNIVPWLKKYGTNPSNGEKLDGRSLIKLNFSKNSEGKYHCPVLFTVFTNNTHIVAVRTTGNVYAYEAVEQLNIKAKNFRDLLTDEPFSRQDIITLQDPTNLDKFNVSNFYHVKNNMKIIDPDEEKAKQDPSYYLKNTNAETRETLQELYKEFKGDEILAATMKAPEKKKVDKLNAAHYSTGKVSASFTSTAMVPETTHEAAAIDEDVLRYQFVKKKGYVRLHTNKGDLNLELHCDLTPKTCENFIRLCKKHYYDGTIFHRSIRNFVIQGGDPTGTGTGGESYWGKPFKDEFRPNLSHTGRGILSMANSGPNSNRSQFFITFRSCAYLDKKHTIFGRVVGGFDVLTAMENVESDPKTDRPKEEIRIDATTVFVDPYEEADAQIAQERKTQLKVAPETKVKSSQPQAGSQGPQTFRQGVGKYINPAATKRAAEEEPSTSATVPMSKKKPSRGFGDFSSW
Chain of UniProt Q32M88 (Q32M88 whole entry, looked up): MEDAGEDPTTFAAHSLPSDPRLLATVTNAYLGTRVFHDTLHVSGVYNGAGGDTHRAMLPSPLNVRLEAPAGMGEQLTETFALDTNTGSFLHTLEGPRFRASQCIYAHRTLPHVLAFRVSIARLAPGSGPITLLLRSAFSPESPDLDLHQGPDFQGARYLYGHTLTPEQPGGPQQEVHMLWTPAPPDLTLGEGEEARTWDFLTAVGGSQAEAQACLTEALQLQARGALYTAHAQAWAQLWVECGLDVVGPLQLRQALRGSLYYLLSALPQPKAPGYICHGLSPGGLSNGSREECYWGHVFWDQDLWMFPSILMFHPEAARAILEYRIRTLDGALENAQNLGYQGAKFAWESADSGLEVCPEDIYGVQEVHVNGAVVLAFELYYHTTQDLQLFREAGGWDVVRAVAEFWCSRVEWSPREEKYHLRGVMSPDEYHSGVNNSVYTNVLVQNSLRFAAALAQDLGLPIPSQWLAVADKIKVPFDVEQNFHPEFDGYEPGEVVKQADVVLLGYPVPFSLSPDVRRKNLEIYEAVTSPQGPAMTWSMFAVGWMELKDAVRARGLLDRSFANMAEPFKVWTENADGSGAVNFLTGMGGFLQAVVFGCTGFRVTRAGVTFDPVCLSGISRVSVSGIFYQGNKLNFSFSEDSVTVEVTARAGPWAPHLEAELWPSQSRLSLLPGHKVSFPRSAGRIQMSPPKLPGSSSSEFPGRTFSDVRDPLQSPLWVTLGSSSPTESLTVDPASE
Chain of UniProt Q8TAP8 (Q8TAP8 whole entry, looked up): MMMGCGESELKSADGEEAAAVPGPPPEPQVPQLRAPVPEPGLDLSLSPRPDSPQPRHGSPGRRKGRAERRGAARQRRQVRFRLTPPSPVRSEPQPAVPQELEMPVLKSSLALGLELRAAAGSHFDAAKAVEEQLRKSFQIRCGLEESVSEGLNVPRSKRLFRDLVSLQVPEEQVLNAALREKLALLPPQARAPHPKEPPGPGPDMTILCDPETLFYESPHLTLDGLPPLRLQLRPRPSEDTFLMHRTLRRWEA

Target | log2 fold change (IRAK-1-4 Inhibitor I) | log2 fold change (ibrutinib) | log2 fold change [1] | log2 fold change (ralimetinib) | log2 fold change [2] | log2 fold change [3] | log2 fold change [4] | log2 fold change (pinometostat) | log2 fold change [5] | log2 fold change [6]
PNN (UniProt Q9H307) | 0.051 | -0.047 | -0.134 | 0.032 | 0.004 | -0.146 | 0.145 | 0.124 | 0.056 | 
PHKG2 (UniProt P15735) | -0.034 | -0.008 | 0.39 (active) | 0.031 | -0.121 | -0.041 | 0.017 | 0.054 | -0.041 | 0.115
PPM1G (UniProt O15355) | -0.095 | -0.102 | -0.098 | -0.044 | -0.17 | -0.223 | 0.088 | -0.067 | -0.121 | -0.002
PDE2A (UniProt O00408) | 0.083 | 0.026 | -0.001 | 0.12 | -0.082 | 0.014 | -0.009 | -0.007 | -0.064 | 0.043
PPT2 isoform 3 (UniProt Q9UMR5) | 0.078 | 0.036 | -0.04 | 0.052 | 0.006 | -0.17 | -0.014 | -0.041 | -0.012 | 0.037
PSMD13 (UniProt Q9UNM6) | -0.048 | -0.039 | 0.048 | -0.021 | 0 | 0.009 | -0.265 (active) | 0.09 | 0.049 | 0.032
PRPSAP2 (UniProt O60256) | 0.02 | 0.008 | 0.074 | -0.013 | 0.003 | 0.035 | -0.017 | -0.003 | 0.033 | 0.063
PEX13 (UniProt Q92968) | 0.053 | -0.067 | -0.011 | 0.062 | -0.193 | -0.201 | 0.036 | -0.032 | 0.003 | 0.024
PRKAB1 (UniProt Q9Y478) | 0.015 | -0.02 | -0.184 | 0.022 | -0.069 | -0.006 | -0.041 | -0.048 | 0.036 | 0.015
PRIM1 (UniProt P49642) | -0.066 | -0.035 | 0.007 | 0.048 | -0.079 | -0.319 (active) | 0.046 | 0.114 | 0.026 | -0.006
PCLAF (UniProt Q15004) | 0.055 | 0.034 | -0.061 | -0.012 | 0.036 | 0.184 | 0.278 (active) | -0.012 | 0.139 | -0.088
PPP2R5A (UniProt Q15172) | 0.005 | -0.024 | 0.004 | 0.066 | -0.16 | -0.193 | 0.023 | 0.025 | 0.02 | 0.071
PDSS2 (UniProt Q86YH6) | 0.1 | 0.074 | 0.058 | -0.059 | -0.089 | -0.085 | 0.054 | -0.017 | -0.438 (active) | -0.022
PTRH2 (UniProt Q9Y3E5) | 0.059 | 0.031 | 0.075 | 0.085 | -0.065 | 0.062 | -0.081 | -0.033 | -0.008 | 0.017
PPP1R35 (UniProt Q8TAP8) | -0.055 | -0.057 | -0.069 | -0.007 | -0.026 | -0.049 | 0.036 | -0.021 | 0.049 | -0.049
PEX11B (UniProt O96011) | 0.025 | 0.04 | 0.032 | 0.005 | 0.008 | 0.075 | -0.058 | -0.031 | 0.055 | 0.012
PGGHG (UniProt Q32M88) | 0.018 | 0.045 | -0.013 | 0.136 | 0.05 | 0.044 | 0.008 | -0.054 | -0.124 | -0.027
PRPF31 (UniProt Q8WWY3) | -0.066 | -0.028 | -0.3 | 0.069 | -0.144 | -0.387 | 0.004 | 0 | -0.016 | -0.271
PIP4K2C (UniProt Q8TBX8) | 0.607 | 0.064 | 1.48 (active) | -0.019 | -0.14 | 0.095 | 0.003 | -0.006 | -0.106 | 0.018
PSME4 (UniProt Q14997) | 0.003 | -0.022 | -0.023 | -0.024 | -0.097 | -0.043 | 0.271 (active) | 0.068 | 0.023 | 0.105
PDS5A (UniProt Q29RF7) | -0.168 | -0.041 | -0.063 | -0.012 | -0.344 | -0.61 | 0.272 | 0.045 | 0.221 | -0.103
PEA15 isoform 2 (UniProt Q15121) | 0.025 | -0.024 | 0.054 | 0.007 | -0.079 | -0.045 | -0.046 | -0.004 | 0.007 | 0.038
POLR1A (UniProt O95602) | 0.06 | 0.06 | 0.022 | 0.153 | -0.022 | -0.091 | 0.005 | 0.07 | 0.052 | -0.14
PLBD2 (UniProt Q8NHP8) | 0.04 | 0.009 | 0.003 | -0.071 | -0.01 | -0.106 | 0.025 | 0.001 | -0.018 | -0.023
PC (UniProt P11498) | -0.024 | 0.04 | -0.151 | -0.02 | -0.038 | 0.183 | -0.037 | -0.016 | -0.081 | 0.15
PRMT3 (UniProt O60678) | 0 | -0.102 | -0.023 | -0.028 | -0.167 | -0.189 | 0.028 | 0.003 | 0.013 | 0.079
PCBP1 (UniProt Q15365) | 0 | -0.017 | -0.005 | 0.058 | -0.058 | -0.118 | -0.006 | -0.003 | 0.023 | 0.039
PFAS (UniProt O15067) | -0.055 | 0.065 | -0.217 | -0.003 | 0.02 | 0.131 | -0.055 | -0.02 | 0.039 | 0.17
PITRM1 isoform 2 (UniProt Q5JRX3) | 0.045 | -0.045 | -0.046 | 0.239 (active) | -0.173 | -0.026 | 0.062 | -0.042 | -0.013 | 0.006
PPIL2 (UniProt Q13356) | -0.097 | -0.048 | -0.077 | 0 | -0.081 | -0.044 | 0.096 | -0.063 | -0.043 | 0.062
